# Results as given in the supplement of paper PMC10477191.
# ± gives the standard deviation of the averaged measurements.
# Legend:
# Assay in all cases: odor-evoked OSN spike response (post minus pre-stimulus); higher = stronger neuronal excitation
# Details in all cases: odor dilution: 10^-4
# [1] = tested on: Drosophila ezoana antennal basiconic sensillum ab8
# Summary of the method: (§1)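 The response is the change in spike frequency between pre-stimulus and post-stimulus windows, averaged over replicate sensilla. Both windows lasted 1 second, and spikes were counted with Auto Spike software. Single sensillum recordings used a tungsten electrode at the base of antennal basiconic sensilla on restrained adult flies, with up to 3 sensilla per fly, and odorant at 10^−4 in mineral oil or DMSO (10 µl on filter paper) was delivered as a 500 ms pulse into a charcoal-filtered, humidified 1.5 l min^−1 air stream.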
# [2] = tested on: Drosophila virilis antennal basiconic sensillum AB7
# Summary of the method: as §1
# [3] = tested on: Drosophila ezoana antennal basiconic sensillum ab2
# Summary of the method: as §1
# [4] = tested on: Drosophila ezoana antennal basiconic sensillum ab3
# Summary of the method: as §1
# [5] = tested on: Drosophila ezoana antennal basiconic sensillum ab9
# Summary of the method: as §1
# [6] = tested on: Drosophila virilis antennal basiconic sensillum AB1
# Summary of the method: as §1
# [7] = tested on: Drosophila virilis antennal basiconic sensillum AB3
# Summary of the method: as §1
# [8] = tested on: Drosophila virilis antennal basiconic sensillum AB6
# Summary of the method: as §1
# [9] = tested on: Drosophila virilis antennal basiconic sensillum AB8
# Summary of the method: as §1
# [10] = tested on: Drosophila virilis antennal basiconic sensillum AB9
# Summary of the method: as §1
# [11] = tested on: Drosophila ezoana antennal basiconic sensillum ab4
# Summary of the method: as §1
# [12] = tested on: Drosophila virilis antennal basiconic sensillum AB2
# Summary of the method: as §1
# [13] = tested on: Drosophila ezoana antennal basiconic sensillum ab1
# Summary of the method: as §1
# [14] = tested on: Drosophila virilis antennal basiconic sensillum AB11
# Summary of the method: as §1
compound,measurement,setting,value
CC(C)CCO [Isopentyl alcohol],odor-evoked OSN spike response,[1],65.8 ± 25 spikes/s
same,odor-evoked OSN spike response,[2],51.2 ± 14 spikes/s
CCOC(=O)CC(C)O (stereo not given) [Ethyl-3-hydroxybutyrate],odor-evoked OSN spike response,[3],60.9 ± 32 spikes/s
same,odor-evoked OSN spike response,[4],133 ± 55 spikes/s
same,odor-evoked OSN spike response,[1],108 ± 45 spikes/s
same,odor-evoked OSN spike response,[5],59.2 ± 23 spikes/s
same,odor-evoked OSN spike response,[6],70.5 ± 24 spikes/s
same,odor-evoked OSN spike response,[7],167 ± 54 spikes/s
same,odor-evoked OSN spike response,[8],63.2 ± 25 spikes/s
same,odor-evoked OSN spike response,[2],85.6 ± 14 spikes/s
same,odor-evoked OSN spike response,[9],53 ± 9.4 spikes/s
same,odor-evoked OSN spike response,[10],58.3 ± 24 spikes/s
C[C@H]1CCC[C@@]2(C)CCCC[C@]12O [geosmin],odor-evoked OSN spike response,[11],119 ± 39 spikes/s
CCCC(O)CC (stereo not given) [3-hexanol],odor-evoked OSN spike response,[1],52.3 ± 27 spikes/s
same,odor-evoked OSN spike response,[2],57 ± 28 spikes/s
CCCCCCCC(C)O (stereo not given) [2-nonanol],odor-evoked OSN spike response,[4],55 ± 26 spikes/s
CCCC(=O)OCC [ethyl butanoate],odor-evoked OSN spike response,[12],71.9 ± 26 spikes/s
same,odor-evoked OSN spike response,[2],68.8 ± 9.7 spikes/s
same,odor-evoked OSN spike response,[10],75.9 ± 26 spikes/s
COC(=O)c1ccccc1O [Methyl salicylate],odor-evoked OSN spike response,[13],52.1 ± 33 spikes/s
same,odor-evoked OSN spike response,[4],64.8 ± 22 spikes/s
same,odor-evoked OSN spike response,[6],49 ± 22 spikes/s
CCCCCCOC(C)=O [Hexyl acetate],odor-evoked OSN spike response,[4],121 ± 33 spikes/s
same,odor-evoked OSN spike response,[1],88.7 ± 39 spikes/s
same,odor-evoked OSN spike response,[9],35.3 ± 18 spikes/s
same,odor-evoked OSN spike response,[10],53.3 ± 21 spikes/s
CCCCCCO [1-hexanol],odor-evoked OSN spike response,[4],53 ± 23 spikes/s
same,odor-evoked OSN spike response,[1],176 ± 44 spikes/s
same,odor-evoked OSN spike response,[2],61.4 ± 22 spikes/s
same,odor-evoked OSN spike response,[9],239 ± 25 spikes/s
same,odor-evoked OSN spike response,[10],28.8 ± 14 spikes/s
CCCC(=O)OCc1ccccc1 [benzyl butyrate],odor-evoked OSN spike response,[3],43.7 ± 32 spikes/s
same,odor-evoked OSN spike response,[5],56.9 ± 30 spikes/s
same,odor-evoked OSN spike response,[12],58.8 ± 31 spikes/s
"CC(O)C(C)O (stereo not given) [2,3-Butanediol]",odor-evoked OSN spike response,[13],68.2 ± 35 spikes/s
same,odor-evoked OSN spike response,[4],51.5 ± 25 spikes/s
same,odor-evoked OSN spike response,[6],71.5 ± 10 spikes/s
same,odor-evoked OSN spike response,[7],67.8 ± 30 spikes/s
same,odor-evoked OSN spike response,[2],66.2 ± 17 spikes/s
OCCc1ccccc1 [2-phenylethanol],odor-evoked OSN spike response,[1],63.9 ± 26 spikes/s
COc1ccccc1O [guaiacol],odor-evoked OSN spike response,[5],50.8 ± 26 spikes/s
same,odor-evoked OSN spike response,[8],73.3 ± 47 spikes/s
CCc1ccc(O)c(OC)c1 [4-Ethylguaiacol],odor-evoked OSN spike response,[4],57.6 ± 32 spikes/s
CCCCC(C)O (stereo not given) [2-hexanol],odor-evoked OSN spike response,[4],55 ± 32 spikes/s
same,odor-evoked OSN spike response,[2],61.4 ± 9.6 spikes/s
CC(=O)CCC=C(C)C [6-methyl-5-hepten-2-one],odor-evoked OSN spike response,[2],150 ± 34 spikes/s
CCCCCC(=O)OCC [ethyl hexanoate],odor-evoked OSN spike response,[4],141 ± 28 spikes/s
same,odor-evoked OSN spike response,[1],77.2 ± 32 spikes/s
same,odor-evoked OSN spike response,[5],56.8 ± 31 spikes/s
same,odor-evoked OSN spike response,[7],153 ± 23 spikes/s
same,odor-evoked OSN spike response,[2],49 ± 24 spikes/s
same,odor-evoked OSN spike response,[9],66.1 ± 8.9 spikes/s
same,odor-evoked OSN spike response,[10],67.4 ± 21 spikes/s
CCCC(=O)CC [3-hexanone],odor-evoked OSN spike response,[13],59.3 ± 31 spikes/s
same,odor-evoked OSN spike response,[4],52 ± 27 spikes/s
same,odor-evoked OSN spike response,[5],51.3 ± 35 spikes/s
same,odor-evoked OSN spike response,[6],76 ± 7.4 spikes/s
same,odor-evoked OSN spike response,[10],65.5 ± 27 spikes/s
CCOC(=O)C(C)O (stereo not given) [Ethyl lactate],odor-evoked OSN spike response,[13],70.3 ± 53 spikes/s
same,odor-evoked OSN spike response,[4],129 ± 36 spikes/s
same,odor-evoked OSN spike response,[1],51.4 ± 27 spikes/s
same,odor-evoked OSN spike response,[5],66.3 ± 26 spikes/s
same,odor-evoked OSN spike response,[6],128 ± 32 spikes/s
same,odor-evoked OSN spike response,[7],156 ± 44 spikes/s
same,odor-evoked OSN spike response,[8],50 ± 22 spikes/s
same,odor-evoked OSN spike response,[2],52.6 ± 7.5 spikes/s
same,odor-evoked OSN spike response,[9],44.8 ± 12 spikes/s
same,odor-evoked OSN spike response,[10],72.4 ± 20 spikes/s
CCCCCCCC/C=C\CCCCCCCC(=O)O [Oleic acid],odor-evoked OSN spike response,[3],43.9 ± 26 spikes/s
CCOC(C)=O [Ethyl acetate],odor-evoked OSN spike response,[13],56.4 ± 35 spikes/s
same,odor-evoked OSN spike response,[4],60.2 ± 27 spikes/s
same,odor-evoked OSN spike response,[6],69.2 ± 27 spikes/s
same,odor-evoked OSN spike response,[12],65 ± 20 spikes/s
CCOC(=O)c1ccccc1 [ethyl benzoate],odor-evoked OSN spike response,[3],69.5 ± 30 spikes/s
same,odor-evoked OSN spike response,[4],64 ± 27 spikes/s
same,odor-evoked OSN spike response,[5],105 ± 28 spikes/s
same,odor-evoked OSN spike response,[14],23.1 ± 7.8 spikes/s
same,odor-evoked OSN spike response,[10],85.5 ± 21 spikes/s
CCCOC(C)=O [propyl acetate],odor-evoked OSN spike response,[4],50 ± 27 spikes/s
same,odor-evoked OSN spike response,[1],51 ± 32 spikes/s
same,odor-evoked OSN spike response,[5],60.9 ± 37 spikes/s
same,odor-evoked OSN spike response,[10],84.2 ± 24 spikes/s
C=CC(O)CCCCC (stereo not given) [1-octen-3-ol],odor-evoked OSN spike response,[1],118 ± 51 spikes/s
same,odor-evoked OSN spike response,[5],50.6 ± 26 spikes/s
same,odor-evoked OSN spike response,[8],114 ± 44 spikes/s
same,odor-evoked OSN spike response,[2],106 ± 11 spikes/s
same,odor-evoked OSN spike response,[9],113 ± 14 spikes/s
CCCCCC(C)=O [2-heptanone],odor-evoked OSN spike response,[4],64.7 ± 28 spikes/s
same,odor-evoked OSN spike response,[1],54.2 ± 25 spikes/s
same,odor-evoked OSN spike response,[2],155 ± 25 spikes/s
COC(=O)c1ccccc1 [methyl benzoate],odor-evoked OSN spike response,[3],55.9 ± 36 spikes/s
same,odor-evoked OSN spike response,[5],125 ± 48 spikes/s
same,odor-evoked OSN spike response,[10],86.1 ± 27 spikes/s
CCCCCCCC(C)=O [2-nonanone],odor-evoked OSN spike response,[4],57.8 ± 38 spikes/s
CC(=O)C(C)O (stereo not given) [acetoin],odor-evoked OSN spike response,[13],79.9 ± 48 spikes/s
same,odor-evoked OSN spike response,[4],135 ± 51 spikes/s
same,odor-evoked OSN spike response,[5],57.3 ± 30 spikes/s
same,odor-evoked OSN spike response,[6],82.8 ± 39 spikes/s
same,odor-evoked OSN spike response,[7],226 ± 54 spikes/s
same,odor-evoked OSN spike response,[10],97.4 ± 24 spikes/s
CCC(=O)OCCC(C)C [Isopentyl propionate],odor-evoked OSN spike response,[1],79 ± 39 spikes/s
same,odor-evoked OSN spike response,[5],66.7 ± 31 spikes/s
same,odor-evoked OSN spike response,[9],56.8 ± 27 spikes/s
same,odor-evoked OSN spike response,[10],86.6 ± 27 spikes/s
C/C=C/C(=O)OCC [Ethyl crotonate],odor-evoked OSN spike response,[3],61.5 ± 39 spikes/s
same,odor-evoked OSN spike response,[5],50.1 ± 30 spikes/s
same,odor-evoked OSN spike response,[12],47.5 ± 26 spikes/s
CCCCCOC(C)=O [pentyl acetate],odor-evoked OSN spike response,[13],62.6 ± 43 spikes/s
same,odor-evoked OSN spike response,[4],120 ± 29 spikes/s
same,odor-evoked OSN spike response,[1],122 ± 45 spikes/s
same,odor-evoked OSN spike response,[5],67.9 ± 29 spikes/s
same,odor-evoked OSN spike response,[7],121 ± 16 spikes/s
same,odor-evoked OSN spike response,[2],75.4 ± 13 spikes/s
same,odor-evoked OSN spike response,[9],119 ± 24 spikes/s
same,odor-evoked OSN spike response,[10],80 ± 39 spikes/s
CC(C)OC(=O)c1ccccc1 [isopropyl benzoate],odor-evoked OSN spike response,[3],91.2 ± 45 spikes/s
same,odor-evoked OSN spike response,[4],54.9 ± 29 spikes/s
same,odor-evoked OSN spike response,[5],58.6 ± 20 spikes/s
same,odor-evoked OSN spike response,[14],54 ± 12 spikes/s
same,odor-evoked OSN spike response,[12],45.6 ± 23 spikes/s
CC(=O)c1ccccc1 [Acetophenone],odor-evoked OSN spike response,[1],71.8 ± 25 spikes/s
same,odor-evoked OSN spike response,[5],68.3 ± 26 spikes/s
CC(=O)OCCC(C)C [Isopentyl acetate],odor-evoked OSN spike response,[4],55.5 ± 29 spikes/s
same,odor-evoked OSN spike response,[1],73.6 ± 38 spikes/s
same,odor-evoked OSN spike response,[5],56.7 ± 36 spikes/s
same,odor-evoked OSN spike response,[10],81.4 ± 33 spikes/s
CCCCC(C)=O [2-hexanone],odor-evoked OSN spike response,[4],52.9 ± 26 spikes/s
same,odor-evoked OSN spike response,[2],50.8 ± 8.6 spikes/s
CC(C)=CCCC(C)=CC=O (mixture of isomers) [citral],odor-evoked OSN spike response,[4],52.2 ± 25 spikes/s
same,odor-evoked OSN spike response,[5],55.8 ± 30 spikes/s
